Data as given in ChEMBL document CHEMBL1961873, “Compounds: GSK PKIS; Assays: Nanosyn kinase panel” (2012).

How the values were obtained:
[1] = biological target: Protein kinase C gamma type (Homo sapiens) (UniProt P05129); conditions: at 1 µM;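 further: each value is an averaged percent inhibition of the enzyme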
[2] = biological target: T1, Protein kinase C iota type (Homo sapiens) (UniProt P41743); conditions: at 0.1 µM
T1 sequence (whole entry): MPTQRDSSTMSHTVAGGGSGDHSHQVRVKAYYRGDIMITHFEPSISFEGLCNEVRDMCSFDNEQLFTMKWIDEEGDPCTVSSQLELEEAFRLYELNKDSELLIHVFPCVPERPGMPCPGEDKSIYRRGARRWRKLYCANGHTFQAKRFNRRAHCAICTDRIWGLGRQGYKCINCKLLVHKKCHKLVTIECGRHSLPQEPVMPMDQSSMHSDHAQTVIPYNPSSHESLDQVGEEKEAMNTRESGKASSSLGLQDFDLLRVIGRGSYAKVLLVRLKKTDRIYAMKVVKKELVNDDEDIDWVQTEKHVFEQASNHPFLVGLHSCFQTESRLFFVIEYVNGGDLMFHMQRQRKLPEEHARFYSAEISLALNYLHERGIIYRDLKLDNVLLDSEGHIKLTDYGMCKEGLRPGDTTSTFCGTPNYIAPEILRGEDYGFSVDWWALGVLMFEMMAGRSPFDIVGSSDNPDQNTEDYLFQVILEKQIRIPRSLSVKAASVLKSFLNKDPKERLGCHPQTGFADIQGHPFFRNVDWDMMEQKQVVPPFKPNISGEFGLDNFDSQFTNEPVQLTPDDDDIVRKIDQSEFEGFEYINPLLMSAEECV

[3] = biological target: T1, Protein kinase C iota type (Homo sapiens); conditions: at 1 µM
[4] = biological target: Protein kinase C theta type (Homo sapiens) (UniProt Q04759); conditions: at 0.1 µM
Sequence of Protein kinase C theta type (Homo sapiens) (Q04759 whole entry, looked up): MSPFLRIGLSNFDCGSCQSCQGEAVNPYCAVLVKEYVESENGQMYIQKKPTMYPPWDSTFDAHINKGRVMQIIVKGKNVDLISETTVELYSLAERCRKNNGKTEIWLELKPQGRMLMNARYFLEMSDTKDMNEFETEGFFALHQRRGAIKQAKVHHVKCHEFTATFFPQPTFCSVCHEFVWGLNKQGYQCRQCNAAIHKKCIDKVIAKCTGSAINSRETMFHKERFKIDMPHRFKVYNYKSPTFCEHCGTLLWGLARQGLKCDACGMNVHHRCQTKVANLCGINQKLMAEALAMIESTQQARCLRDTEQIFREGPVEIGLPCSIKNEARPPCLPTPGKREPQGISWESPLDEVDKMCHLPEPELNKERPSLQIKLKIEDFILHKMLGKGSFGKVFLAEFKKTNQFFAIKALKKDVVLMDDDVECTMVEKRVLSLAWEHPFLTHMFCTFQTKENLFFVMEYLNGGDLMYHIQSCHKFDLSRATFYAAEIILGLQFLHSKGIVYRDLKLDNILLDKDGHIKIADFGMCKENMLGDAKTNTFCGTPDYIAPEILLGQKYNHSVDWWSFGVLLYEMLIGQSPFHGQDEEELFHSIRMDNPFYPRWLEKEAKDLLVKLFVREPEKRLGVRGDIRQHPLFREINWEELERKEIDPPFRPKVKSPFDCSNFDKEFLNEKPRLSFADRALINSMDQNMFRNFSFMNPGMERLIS

[5] = biological target: Protein kinase C theta type (Homo sapiens) (UniProt Q04759); conditions: at 1 µM
[6] = biological target: Protein kinase C beta type (Homo sapiens) (UniProt P05771); conditions: at 0.1 µM
Sequence of Protein kinase C beta type (Homo sapiens) (P05771 2-671 limits assumed): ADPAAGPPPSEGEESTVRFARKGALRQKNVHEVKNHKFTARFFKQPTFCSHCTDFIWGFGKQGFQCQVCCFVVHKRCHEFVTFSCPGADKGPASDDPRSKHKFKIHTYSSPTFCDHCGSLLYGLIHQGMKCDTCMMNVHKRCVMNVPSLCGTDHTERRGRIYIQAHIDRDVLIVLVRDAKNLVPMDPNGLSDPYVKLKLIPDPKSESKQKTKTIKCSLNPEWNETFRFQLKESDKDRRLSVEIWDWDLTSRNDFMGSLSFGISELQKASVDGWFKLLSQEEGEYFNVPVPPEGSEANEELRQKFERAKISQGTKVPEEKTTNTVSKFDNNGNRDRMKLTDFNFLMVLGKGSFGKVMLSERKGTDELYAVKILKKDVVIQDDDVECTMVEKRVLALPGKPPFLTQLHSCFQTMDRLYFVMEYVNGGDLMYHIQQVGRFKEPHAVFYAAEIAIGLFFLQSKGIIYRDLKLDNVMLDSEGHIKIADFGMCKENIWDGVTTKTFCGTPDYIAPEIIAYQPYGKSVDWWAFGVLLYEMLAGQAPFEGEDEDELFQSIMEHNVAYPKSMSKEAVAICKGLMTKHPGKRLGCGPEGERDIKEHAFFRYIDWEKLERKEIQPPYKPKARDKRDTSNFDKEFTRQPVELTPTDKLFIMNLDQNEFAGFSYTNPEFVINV

[7] = biological target: Protein kinase C beta type (Homo sapiens) (UniProt P05771); conditions: at 1 µM
[8] = biological target: T2, Serine/threonine-protein kinase D1 (Homo sapiens) (UniProt Q15139); conditions: at 0.1 µM
T2 sequence (whole entry): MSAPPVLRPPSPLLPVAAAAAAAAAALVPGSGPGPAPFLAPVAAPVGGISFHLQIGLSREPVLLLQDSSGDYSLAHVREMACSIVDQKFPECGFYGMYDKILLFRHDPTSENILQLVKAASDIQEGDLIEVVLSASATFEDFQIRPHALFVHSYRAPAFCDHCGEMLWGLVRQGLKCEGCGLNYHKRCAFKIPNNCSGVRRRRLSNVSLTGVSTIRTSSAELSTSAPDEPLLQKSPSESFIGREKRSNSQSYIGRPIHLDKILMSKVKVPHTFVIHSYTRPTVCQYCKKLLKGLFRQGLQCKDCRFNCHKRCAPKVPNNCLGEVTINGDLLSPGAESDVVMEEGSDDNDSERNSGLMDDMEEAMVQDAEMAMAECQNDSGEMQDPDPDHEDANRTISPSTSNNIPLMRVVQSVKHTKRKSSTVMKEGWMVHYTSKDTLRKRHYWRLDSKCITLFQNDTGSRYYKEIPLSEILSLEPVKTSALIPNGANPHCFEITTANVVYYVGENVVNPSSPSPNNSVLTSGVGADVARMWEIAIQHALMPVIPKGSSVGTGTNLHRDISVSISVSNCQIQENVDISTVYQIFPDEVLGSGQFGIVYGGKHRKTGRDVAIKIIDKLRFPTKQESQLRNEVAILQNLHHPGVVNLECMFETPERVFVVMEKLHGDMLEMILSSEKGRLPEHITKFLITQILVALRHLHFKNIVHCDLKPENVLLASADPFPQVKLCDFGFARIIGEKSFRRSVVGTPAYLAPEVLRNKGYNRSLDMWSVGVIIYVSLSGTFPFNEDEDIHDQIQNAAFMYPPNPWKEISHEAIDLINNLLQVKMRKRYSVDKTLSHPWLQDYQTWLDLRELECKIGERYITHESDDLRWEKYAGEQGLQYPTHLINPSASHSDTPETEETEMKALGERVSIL

[9] = biological target: T2, Serine/threonine-protein kinase D1 (Homo sapiens); conditions: at 1 µM
[10] = biological target: T3, Serine/threonine-protein kinase D2 (Homo sapiens) (UniProt Q9BZL6); conditions: at 0.1 µM
T3 sequence (whole entry): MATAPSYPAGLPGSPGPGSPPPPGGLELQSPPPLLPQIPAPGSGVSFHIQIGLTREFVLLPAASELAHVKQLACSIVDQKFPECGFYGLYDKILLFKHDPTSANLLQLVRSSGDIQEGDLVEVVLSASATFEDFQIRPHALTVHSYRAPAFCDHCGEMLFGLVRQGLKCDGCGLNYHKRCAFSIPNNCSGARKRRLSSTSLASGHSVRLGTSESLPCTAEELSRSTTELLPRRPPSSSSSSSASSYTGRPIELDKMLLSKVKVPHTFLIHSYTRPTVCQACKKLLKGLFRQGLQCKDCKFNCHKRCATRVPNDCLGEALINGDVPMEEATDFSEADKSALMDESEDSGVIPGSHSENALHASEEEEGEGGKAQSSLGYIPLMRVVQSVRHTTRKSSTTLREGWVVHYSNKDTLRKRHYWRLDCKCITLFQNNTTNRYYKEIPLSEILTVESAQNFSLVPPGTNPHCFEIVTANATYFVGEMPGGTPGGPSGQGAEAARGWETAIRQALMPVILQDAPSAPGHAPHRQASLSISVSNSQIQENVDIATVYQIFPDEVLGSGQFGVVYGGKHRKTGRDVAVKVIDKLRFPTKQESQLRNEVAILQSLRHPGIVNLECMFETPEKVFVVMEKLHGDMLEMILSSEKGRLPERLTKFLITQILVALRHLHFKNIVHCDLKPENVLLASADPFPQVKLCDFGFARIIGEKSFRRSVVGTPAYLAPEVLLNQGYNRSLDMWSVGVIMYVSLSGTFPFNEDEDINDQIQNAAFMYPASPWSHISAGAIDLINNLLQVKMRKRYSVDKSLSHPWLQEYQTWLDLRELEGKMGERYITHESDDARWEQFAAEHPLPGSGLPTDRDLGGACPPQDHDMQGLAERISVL

[11] = biological target: T3, Serine/threonine-protein kinase D2 (Homo sapiens); conditions: at 1 µM
[12] = biological target: T4, Serine/threonine-protein kinase D3 (Homo sapiens) (UniProt O94806); conditions: at 0.1 µM
T4 sequence (whole entry): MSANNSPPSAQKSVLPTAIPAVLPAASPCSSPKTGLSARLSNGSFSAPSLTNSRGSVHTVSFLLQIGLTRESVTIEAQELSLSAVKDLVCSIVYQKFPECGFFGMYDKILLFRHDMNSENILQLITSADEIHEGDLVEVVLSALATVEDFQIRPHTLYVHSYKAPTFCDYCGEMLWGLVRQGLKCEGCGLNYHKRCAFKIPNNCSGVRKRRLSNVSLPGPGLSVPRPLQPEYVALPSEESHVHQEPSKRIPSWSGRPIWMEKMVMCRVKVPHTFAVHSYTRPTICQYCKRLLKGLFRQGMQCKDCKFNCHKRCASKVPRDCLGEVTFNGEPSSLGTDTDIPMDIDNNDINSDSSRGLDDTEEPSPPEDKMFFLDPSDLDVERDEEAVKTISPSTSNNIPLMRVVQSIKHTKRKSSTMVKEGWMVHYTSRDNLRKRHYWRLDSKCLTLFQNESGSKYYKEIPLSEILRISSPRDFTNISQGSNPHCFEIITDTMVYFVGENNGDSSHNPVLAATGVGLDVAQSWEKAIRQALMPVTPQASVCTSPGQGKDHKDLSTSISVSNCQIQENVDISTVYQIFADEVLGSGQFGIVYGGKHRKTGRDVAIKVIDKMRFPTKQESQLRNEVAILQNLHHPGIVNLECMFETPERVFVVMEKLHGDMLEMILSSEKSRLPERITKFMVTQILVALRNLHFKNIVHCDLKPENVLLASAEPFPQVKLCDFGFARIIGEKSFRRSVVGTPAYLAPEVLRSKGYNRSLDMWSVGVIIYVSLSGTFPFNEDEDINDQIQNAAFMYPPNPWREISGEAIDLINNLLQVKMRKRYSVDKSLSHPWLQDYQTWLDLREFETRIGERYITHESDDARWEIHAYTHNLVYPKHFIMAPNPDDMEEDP

[13] = biological target: T4, Serine/threonine-protein kinase D3 (Homo sapiens); conditions: at 1 µM
[14] = biological target: T5, cGMP-dependent protein kinase 1 (Homo sapiens) (UniProt Q13976); conditions: at 0.1 µM
T5 sequence (whole entry): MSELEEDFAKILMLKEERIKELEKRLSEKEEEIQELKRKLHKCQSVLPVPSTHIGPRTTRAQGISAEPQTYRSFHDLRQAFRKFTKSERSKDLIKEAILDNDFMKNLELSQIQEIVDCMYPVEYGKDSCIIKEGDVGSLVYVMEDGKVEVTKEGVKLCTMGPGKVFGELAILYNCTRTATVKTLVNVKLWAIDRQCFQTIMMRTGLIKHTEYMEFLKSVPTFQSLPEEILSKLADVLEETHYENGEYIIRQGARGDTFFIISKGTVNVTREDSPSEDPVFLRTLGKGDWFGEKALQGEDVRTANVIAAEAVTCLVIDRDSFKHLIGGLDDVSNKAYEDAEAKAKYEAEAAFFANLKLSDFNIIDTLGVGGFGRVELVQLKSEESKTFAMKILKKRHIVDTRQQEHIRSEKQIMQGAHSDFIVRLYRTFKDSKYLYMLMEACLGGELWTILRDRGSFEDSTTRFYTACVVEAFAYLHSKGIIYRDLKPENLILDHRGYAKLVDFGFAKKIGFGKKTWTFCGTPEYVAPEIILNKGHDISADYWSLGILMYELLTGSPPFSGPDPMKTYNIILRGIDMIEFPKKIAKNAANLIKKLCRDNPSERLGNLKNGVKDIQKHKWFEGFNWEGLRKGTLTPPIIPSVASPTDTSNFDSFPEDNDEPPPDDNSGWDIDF

[15] = biological target: T5, cGMP-dependent protein kinase 1 (Homo sapiens); conditions: at 1 µM
[16] = biological target: T6, cGMP-dependent protein kinase 2 (Homo sapiens) (UniProt Q13237); conditions: at 0.1 µM
T6 sequence (whole entry): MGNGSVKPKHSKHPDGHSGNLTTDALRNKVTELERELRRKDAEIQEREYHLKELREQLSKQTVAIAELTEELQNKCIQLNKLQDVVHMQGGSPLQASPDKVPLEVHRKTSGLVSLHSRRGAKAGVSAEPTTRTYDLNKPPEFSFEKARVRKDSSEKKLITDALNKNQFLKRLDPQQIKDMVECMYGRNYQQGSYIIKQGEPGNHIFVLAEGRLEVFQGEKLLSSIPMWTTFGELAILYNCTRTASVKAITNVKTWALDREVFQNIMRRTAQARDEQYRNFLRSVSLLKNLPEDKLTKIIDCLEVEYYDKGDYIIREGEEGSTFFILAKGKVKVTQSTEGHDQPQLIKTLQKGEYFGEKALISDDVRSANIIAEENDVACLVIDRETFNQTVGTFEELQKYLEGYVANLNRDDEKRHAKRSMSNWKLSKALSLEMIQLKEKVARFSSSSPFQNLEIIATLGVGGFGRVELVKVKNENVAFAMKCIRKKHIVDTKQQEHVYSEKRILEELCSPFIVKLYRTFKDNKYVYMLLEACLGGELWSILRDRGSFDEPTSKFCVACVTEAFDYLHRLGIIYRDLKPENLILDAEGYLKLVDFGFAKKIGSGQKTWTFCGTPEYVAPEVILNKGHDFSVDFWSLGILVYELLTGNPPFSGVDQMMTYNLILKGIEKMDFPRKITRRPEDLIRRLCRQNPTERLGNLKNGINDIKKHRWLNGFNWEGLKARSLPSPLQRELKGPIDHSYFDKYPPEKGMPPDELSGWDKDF

[17] = biological target: T6, cGMP-dependent protein kinase 2 (Homo sapiens); conditions: at 1 µM
[18] = biological target: T7, cAMP-dependent protein kinase catalytic subunit PRKX (Homo sapiens) (UniProt P51817); conditions: at 0.1 µM
T7 sequence (whole entry): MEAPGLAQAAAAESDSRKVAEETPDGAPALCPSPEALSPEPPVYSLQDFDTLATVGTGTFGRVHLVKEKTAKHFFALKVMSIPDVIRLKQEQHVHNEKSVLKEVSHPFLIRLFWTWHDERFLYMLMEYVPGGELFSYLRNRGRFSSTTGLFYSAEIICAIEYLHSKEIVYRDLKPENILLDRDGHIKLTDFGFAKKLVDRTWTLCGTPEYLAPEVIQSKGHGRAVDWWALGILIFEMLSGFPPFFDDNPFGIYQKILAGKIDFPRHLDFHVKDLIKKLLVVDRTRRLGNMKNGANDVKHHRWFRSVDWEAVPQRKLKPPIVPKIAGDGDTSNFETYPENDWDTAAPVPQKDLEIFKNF

[19] = biological target: T7, cAMP-dependent protein kinase catalytic subunit PRKX (Homo sapiens); conditions: at 1 µM
[20] = biological target: Rho-associated protein kinase 1 (Homo sapiens) (UniProt Q13464); conditions: at 0.1 µM;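 further: values are mean percent inhibition of ROCK1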
Sequence of Rho-associated protein kinase 1 (Homo sapiens) (Q13464 2-1354 limits assumed): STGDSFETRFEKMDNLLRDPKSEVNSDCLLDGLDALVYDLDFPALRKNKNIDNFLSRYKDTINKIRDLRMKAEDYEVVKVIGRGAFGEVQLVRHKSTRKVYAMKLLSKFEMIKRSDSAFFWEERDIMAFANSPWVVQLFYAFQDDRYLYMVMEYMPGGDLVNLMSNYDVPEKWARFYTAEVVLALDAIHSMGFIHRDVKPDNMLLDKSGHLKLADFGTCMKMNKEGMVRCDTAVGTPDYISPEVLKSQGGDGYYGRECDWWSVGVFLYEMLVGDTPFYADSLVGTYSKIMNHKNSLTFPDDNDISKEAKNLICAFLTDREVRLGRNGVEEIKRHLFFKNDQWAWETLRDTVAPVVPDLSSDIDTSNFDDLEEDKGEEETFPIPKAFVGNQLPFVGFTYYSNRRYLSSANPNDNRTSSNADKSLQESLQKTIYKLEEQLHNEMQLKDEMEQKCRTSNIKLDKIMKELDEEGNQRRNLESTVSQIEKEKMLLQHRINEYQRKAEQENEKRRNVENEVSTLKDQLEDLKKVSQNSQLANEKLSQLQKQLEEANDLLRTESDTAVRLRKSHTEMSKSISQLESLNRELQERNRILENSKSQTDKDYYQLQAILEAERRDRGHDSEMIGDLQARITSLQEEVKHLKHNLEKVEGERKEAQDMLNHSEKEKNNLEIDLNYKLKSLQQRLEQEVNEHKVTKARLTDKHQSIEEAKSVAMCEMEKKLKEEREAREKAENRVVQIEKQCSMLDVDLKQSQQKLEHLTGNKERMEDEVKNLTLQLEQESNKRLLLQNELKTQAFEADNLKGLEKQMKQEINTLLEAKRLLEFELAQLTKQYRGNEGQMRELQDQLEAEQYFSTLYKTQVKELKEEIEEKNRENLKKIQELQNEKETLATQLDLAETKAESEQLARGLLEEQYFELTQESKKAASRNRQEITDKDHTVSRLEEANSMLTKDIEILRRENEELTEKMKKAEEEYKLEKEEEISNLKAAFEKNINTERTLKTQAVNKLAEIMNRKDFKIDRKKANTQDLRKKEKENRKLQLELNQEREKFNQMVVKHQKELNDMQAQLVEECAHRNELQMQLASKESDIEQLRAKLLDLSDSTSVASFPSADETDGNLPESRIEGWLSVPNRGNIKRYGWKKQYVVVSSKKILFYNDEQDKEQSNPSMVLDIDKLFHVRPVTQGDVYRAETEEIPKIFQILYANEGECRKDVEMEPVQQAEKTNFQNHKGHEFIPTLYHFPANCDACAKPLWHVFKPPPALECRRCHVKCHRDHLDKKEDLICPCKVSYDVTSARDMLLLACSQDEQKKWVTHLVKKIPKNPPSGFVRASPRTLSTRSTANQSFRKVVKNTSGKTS

c1ccc(-c2n[nH]cc2-c2ccnc(-c3ccc(OCCn4ccnc4)cc3)c2)nc1
inhibition [1]: 2.35% | inhibition [2]: 0.38% | inhibition [3]: -0.37% | inhibition [4]: 0.23% | inhibition [5]: 0.98% | inhibition [6]: 0.85% | inhibition [7]: -0.29% | inhibition [8]: 9.5% | inhibition [9]: 56.5% | inhibition [10]: 14.6% | inhibition [11]: 64.3% | inhibition [12]: 7.07% | inhibition [13]: 47.7% | inhibition [14]: 0.59% | inhibition [15]: 4.08% | inhibition [16]: 1.04% | inhibition [17]: 2.63% | inhibition [18]: 2.32% | inhibition [19]: 7.66% | inhibition [20]: 4.13%

CS(=O)(=O)CCNCc1ccc(-c2ccc3ncnc(Nc4ccc(OCc5ccccc5)cc4)c3c2)o1
inhibition [1]: 3.26% | inhibition [2]: 1.61% | inhibition [3]: 1.87% | inhibition [4]: 1.49% | inhibition [5]: 2.01% | inhibition [6]: 0.51% | inhibition [7]: 0.86% | inhibition [8]: 3.17% | inhibition [9]: 4.08% | inhibition [10]: 2.78% | inhibition [11]: 2.54% | inhibition [12]: 3.53% | inhibition [13]: 3.51% | inhibition [14]: 2.37% | inhibition [15]: 1.88% | inhibition [16]: 2.69% | inhibition [17]: 2.6% | inhibition [18]: 1.54% | inhibition [19]: 1.49% | inhibition [20]: 1.22%

CNC(=O)c1ncccc1Nc1nc(Nc2cc3c(cc2OC)CCCN3C(=O)CN(C)C)nc2[nH]ccc12
inhibition [1]: 20.5% | inhibition [2]: 1.89% | inhibition [3]: 2.01% | inhibition [4]: 1.94% | inhibition [5]: 5.49% | inhibition [6]: 1.44% | inhibition [7]: 7.12% | inhibition [8]: 5.48% | inhibition [9]: 24.5% | inhibition [10]: 7.16% | inhibition [11]: 41.6% | inhibition [12]: 9.65% | inhibition [13]: 55.3% | inhibition [14]: 1.9% | inhibition [15]: 7.42% | inhibition [16]: 3.34% | inhibition [17]: 5.86% | inhibition [18]: 1.64% | inhibition [19]: 1.14% | inhibition [20]: 1.58%
